PubChem BioAssay (NCI)
Compounds without any hit were thinned out: in the full panel of roughly 83,000, 20% have a hit.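 Single-dose data. Exposure time 48 hours. Values below 10 considered active.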 The source made the active and inactive calls.

Assays:
Test in all cases: NCI-60 one-dose screen, 48 h (100 = growth as untreated, 0 = no growth, -100 = all killed)
Conditions in all cases: 10 µM unless noted
NCI-H23 lung = test system: NCI-H23 lung
NCI-H226 lung = test system: NCI-H226 lung
NCI-H322M lung = test system: NCI-H322M lung
HOP-62 NSCLC = test system: HOP-62 NSCLC
NCI-H460 lung = test system: NCI-H460 lung
NCI-H522 lung = test system: NCI-H522 lung
A549/ATCC NSCLC = test system: A549/ATCC NSCLC
786-0 renal = test system: 786-0 renal
COLO 205 colon = test system: COLO 205 colon
HOP-92 NSCLC = test system: HOP-92 NSCLC

Measured: growth

Nc1nc(-c2cc3c(cc2Cl)NC(=O)/C3=C/c2ccccc2)cs1
inactive: NCI-H23 lung 56.5% | NCI-H226 lung 71.8% | NCI-H322M lung 70.1% | HOP-62 NSCLC 78.6% | NCI-H460 lung 56.8% | NCI-H522 lung 27.5% | A549/ATCC NSCLC 61.5% | 786-0 renal 83.9% | COLO 205 colon 81.3%

NC(=S)NNC1CCCCC1
inactive: NCI-H23 lung 97.6% | NCI-H226 lung 91.1% | NCI-H322M lung 87.7% | HOP-62 NSCLC 83.2% | NCI-H460 lung 104% | NCI-H522 lung 72.3% | A549/ATCC NSCLC 74.5% | 786-0 renal 99.3% | COLO 205 colon 100%

O=C(Nc1ccc(-n2ccc3c(NC(=O)c4ccccc4)ncnc32)cc1)Nc1ccc(Cl)c(Cl)c1
active: HOP-62 NSCLC 8.39% | NCI-H460 lung -29.6% | NCI-H522 lung -12.2% | A549/ATCC NSCLC -44.5%
inactive: NCI-H23 lung 18.7% | NCI-H226 lung 16.7% | NCI-H322M lung 21% | 786-0 renal 26.1% | COLO 205 colon 17.7%

CC(Cl)(CCl)CS(=O)(=O)c1ccc(Cl)cc1 (stereo not drawn)
inactive: NCI-H23 lung 101% | NCI-H226 lung 92.6% | NCI-H322M lung 100% | HOP-62 NSCLC 94.8% | NCI-H460 lung 107% | NCI-H522 lung 92.9% | A549/ATCC NSCLC 88.9% | 786-0 renal 102% | COLO 205 colon 106%

CN(C)CCCOc1c(Br)cc(/C=C/C(=O)N(C)CCc2cc(Br)c(OCCCN(C)C)c(Br)c2)cc1Br
inactive: NCI-H23 lung 81.5% | NCI-H226 lung 95.7% | NCI-H322M lung 59.5% | HOP-62 NSCLC 82.3% | NCI-H460 lung 23.1% | NCI-H522 lung 13.5% | A549/ATCC NSCLC 41.5% | 786-0 renal 63.7% | COLO 205 colon 39.3%

O=S(=O)(O)c1ccc(F)cc1
inactive: NCI-H23 lung 96.1% | NCI-H226 lung 103% | NCI-H322M lung 97.3% | HOP-62 NSCLC 92.6% | NCI-H460 lung 111% | NCI-H522 lung 82.8% | A549/ATCC NSCLC 101% | 786-0 renal 103% | COLO 205 colon 114%

CCC(C)Nc1ccc(N)cc1 (stereo not drawn)
inactive: NCI-H226 lung 42.5% | NCI-H322M lung 53.3% | HOP-62 NSCLC 11.6% | A549/ATCC NSCLC 11.8%
active: NCI-H23 lung 5.04% | NCI-H460 lung 9.41% | NCI-H522 lung -25.2% | 786-0 renal -35.8% | COLO 205 colon -57.2%

O=C1C(Cl)=C(Nc2cccc3cc4ccccc4nc23)C(=O)c2ccccc21
inactive: NCI-H23 lung 54.7% | NCI-H226 lung 67.2% | NCI-H322M lung 51% | HOP-62 NSCLC 45.9% | NCI-H460 lung 18.2% | NCI-H522 lung 22.3% | A549/ATCC NSCLC 29.8% | 786-0 renal 50.1% | COLO 205 colon 12%

COc1cc(C(=O)N2CCN(C(=O)c3cc(OC)c(OCc4ccccc4)cc3N)CC2)c(N)cc1OCc1ccccc1
inactive: NCI-H23 lung 86.8% | NCI-H226 lung 122% | NCI-H322M lung 99.3% | HOP-62 NSCLC 108% | NCI-H460 lung 115% | NCI-H522 lung 103% | A549/ATCC NSCLC 107% | 786-0 renal 104% | COLO 205 colon 115%

COC(OC)C1(c2ccccc2)NC(=O)NC1=O (stereo not drawn)
inactive: NCI-H23 lung 112% | NCI-H226 lung 113% | NCI-H322M lung 108% | HOP-62 NSCLC 103% | NCI-H460 lung 115% | NCI-H522 lung 79.8% | A549/ATCC NSCLC 95.9% | 786-0 renal 108% | COLO 205 colon 119%

O=C1OC(c2ccc(-c3ccccc3)cc2)=C/C1=C/C=C/c1ccccc1
active: A549/ATCC NSCLC 9.59%
inactive: NCI-H23 lung 100% | NCI-H226 lung 82.3% | NCI-H322M lung 92.5% | HOP-62 NSCLC 97.1% | NCI-H460 lung 103% | NCI-H522 lung 95.1% | COLO 205 colon 120%

C=C1C(=O)O[C@H]2[C@H]1CC/C(C(=O)NCCOCCOCC(=O)Nc1ccc(OC)c(C(N)=O)c1O)=C\CC[C@@]1(C)O[C@@H]21
inactive: NCI-H23 lung 97.7% | NCI-H226 lung 80.7% | NCI-H322M lung 94.2% | HOP-62 NSCLC 91.8% | NCI-H460 lung 106% | NCI-H522 lung 26.1% | A549/ATCC NSCLC 84.4% | 786-0 renal 94.3% | COLO 205 colon 73.7%

O=C(O)c1cn(C2CC2)c2cc(N3CCN(C(=O)CSc4nc(NS(=O)(=O)c5ccccc5)cc(=O)[nH]4)CC3)c(F)cc2c1=O
inactive: NCI-H23 lung 94.3% | NCI-H226 lung 96.2% | NCI-H322M lung 92.5% | HOP-62 NSCLC 116% | NCI-H460 lung 96.2% | NCI-H522 lung 95.6% | A549/ATCC NSCLC 110% | 786-0 renal 111% | COLO 205 colon 109%

OCc1cnccc1NC12CC3CC(CC(C3)C1)C2
inactive: NCI-H23 lung 102% | NCI-H226 lung 95.4% | NCI-H322M lung 103% | HOP-62 NSCLC 101% | NCI-H460 lung 100% | NCI-H522 lung 86.1% | A549/ATCC NSCLC 96% | 786-0 renal 101% | COLO 205 colon 91.1%

Oc1ccccc1/C=N/c1ccccn1
inactive: NCI-H23 lung 220% | NCI-H226 lung 107% | NCI-H322M lung 132% | HOP-62 NSCLC 112% | NCI-H460 lung 112% | NCI-H522 lung 92% | A549/ATCC NSCLC 104% | 786-0 renal 158% | COLO 205 colon 85.7%

C=C1C(=O)O[C@H]2[C@H]1CC/C(CNC(=O)/C1=C/CC[C@@]3(C)O[C@H]3[C@H]3OC(=O)C(=C)[C@@H]3CC1)=C\CC[C@@]1(C)O[C@@H]21
inactive: NCI-H23 lung 99.6% | NCI-H226 lung 92.4% | NCI-H322M lung 96% | HOP-62 NSCLC 93.8% | NCI-H460 lung 104% | A549/ATCC NSCLC 91% | 786-0 renal 93.1% | COLO 205 colon 71.8%
active: NCI-H522 lung -28.3%

O=C(Nc1ccc(-n2ccc3c(NC(=O)c4ccccc4)ncnc32)cc1)Nc1ccc(Cl)c(C(F)(F)F)c1
active: NCI-H23 lung -28.2% | NCI-H226 lung 8.8% | NCI-H460 lung -62.2% | NCI-H522 lung -58.9% | A549/ATCC NSCLC -62.9%
inactive: NCI-H322M lung 36% | HOP-62 NSCLC 20.1% | 786-0 renal 37% | COLO 205 colon 17.4%

O=C(NCCNc1nccc(-c2c(-c3cccc(O)c3)nc3sccn23)n1)c1cccc(C(F)(F)F)c1
inactive: NCI-H23 lung 81% | NCI-H226 lung 88.5% | HOP-62 NSCLC 114% | NCI-H460 lung 85.7% | HOP-92 NSCLC 83.8% | NCI-H522 lung 48.5% | A549/ATCC NSCLC 71.3% | 786-0 renal 89.3%

CC(=O)N1N=C2N(Cc3ccccc3)C(=O)c3c(sc4c3CCCC4)N2C1c1cn(-c2ccccc2)nc1-c1ccc(Cl)cc1 (stereo not drawn)
inactive: NCI-H23 lung 88.6% | NCI-H226 lung 91.9% | NCI-H322M lung 97.9% | HOP-62 NSCLC 98.6% | NCI-H460 lung 111% | NCI-H522 lung 101% | A549/ATCC NSCLC 95.9% | 786-0 renal 92.6% | COLO 205 colon 101%

S=C=NP1(N=C=S)=NP(N=C=S)(N=C=S)=NP(N=C=S)(N=C=S)=NP(N=C=S)(N=C=S)=N1 (stereo not drawn)
inactive: NCI-H23 lung 97.7% | NCI-H226 lung 94% | HOP-62 NSCLC 85.4% | NCI-H460 lung 111% | HOP-92 NSCLC 93.2% | NCI-H522 lung 72.2% | A549/ATCC NSCLC 79.2% | 786-0 renal 89.4% | COLO 205 colon 118%

CCCCCCCCN(CCCCCCCC)CC(O)c1cc(-c2ccccc2)nc2ccc(OC)cc12 (stereo not drawn)
inactive: NCI-H23 lung 67.1% | NCI-H226 lung 88.1% | HOP-62 NSCLC 95.4% | NCI-H460 lung 98.9% | HOP-92 NSCLC 70.1% | NCI-H522 lung 77.5% | A549/ATCC NSCLC 78.6% | 786-0 renal 82.6% | COLO 205 colon 85.7%

CCC1S/C(=N\N=C(/C)c2ccco2)N(c2ccccc2)C1=O (stereo not drawn)
inactive: NCI-H23 lung 98.8% | NCI-H226 lung 122% | HOP-62 NSCLC 106% | NCI-H460 lung 93.8% | HOP-92 NSCLC 40.6% | NCI-H522 lung 74.7% | A549/ATCC NSCLC 104% | 786-0 renal 96.9% | COLO 205 colon 117%

CCc1c(C)c2cc3c(c(C)c2oc1=O)OCC(=O)N3
inactive: NCI-H23 lung 63.5% | NCI-H226 lung 52.4% | HOP-62 NSCLC 73.5% | NCI-H460 lung 43.2% | HOP-92 NSCLC 50.7% | NCI-H522 lung 58.2% | A549/ATCC NSCLC 47% | 786-0 renal 48.2% | COLO 205 colon 83%

CCC1S/C(=N\N=C(/C)c2cccs2)N(c2ccccc2)C1=O (stereo not drawn)
inactive: NCI-H23 lung 101% | NCI-H226 lung 136% | HOP-62 NSCLC 65.4% | NCI-H460 lung 112% | HOP-92 NSCLC 85.1% | NCI-H522 lung 82.2% | A549/ATCC NSCLC 89.5% | 786-0 renal 86.2% | COLO 205 colon 114%

NS(=O)(=O)c1ccc(Nc2nc(O)c(/C=C3\C=Nc4ccccc43)s2)cc1
inactive: NCI-H23 lung 92% | NCI-H226 lung 99.6% | HOP-62 NSCLC 97.5% | NCI-H460 lung 98.6% | HOP-92 NSCLC 114% | NCI-H522 lung 92% | A549/ATCC NSCLC 90.4% | 786-0 renal 106% | COLO 205 colon 122%

Cc1ccc[n+](CC(=O)c2cccc3ccccc23)c1
inactive: NCI-H23 lung 102% | NCI-H226 lung 96.2% | HOP-62 NSCLC 100% | NCI-H460 lung 111% | HOP-92 NSCLC 97.1% | NCI-H522 lung 101% | A549/ATCC NSCLC 111% | 786-0 renal 93.8%

COC(=O)Nc1nc2ccc(Sc3ccccc3)cc2[nH]1
active: NCI-H460 lung 6.37% | COLO 205 colon -14.7%
inactive: NCI-H23 lung 32.7% | NCI-H226 lung 19.9% | HOP-62 NSCLC 29.4% | HOP-92 NSCLC 54.2% | NCI-H522 lung 13.4% | A549/ATCC NSCLC 13.4% | 786-0 renal 33.7%

COc1ccc(-c2ccc(NC(=O)Nc3cccc(C(F)(F)F)c3)c(C)n2)cc1
inactive: NCI-H23 lung 47.6% | NCI-H226 lung 58.1% | HOP-62 NSCLC 68% | NCI-H460 lung 48.7% | HOP-92 NSCLC 68.8% | NCI-H522 lung 28.5% | A549/ATCC NSCLC 42.5% | 786-0 renal 77.3% | COLO 205 colon 84.5%

Cc1cccc[n+]1CCC[n+]1ccccc1C
inactive: NCI-H23 lung 99.8% | NCI-H226 lung 98.4% | HOP-62 NSCLC 84.9% | NCI-H460 lung 106% | HOP-92 NSCLC 86% | NCI-H522 lung 88.1% | A549/ATCC NSCLC 95.7% | 786-0 renal 84.2% | COLO 205 colon 91.1%
